Compounds with a hit are over-represented: about 3.4% of the library has one in this group of screens.
PLC-gamma1 inh: blocks human PLC-gamma1 enzyme activity; P19174; purified PLC-gamma1, fluorogenic substrate, fluorescence; inhibition, % at 12.2 µM; hit rate 0.84% among 370,000; AID 720700; in the data active = inhibition above about 9.5%
PLC-beta3 inh: blocks human PLC-beta3 enzyme activity; Purified PLC-beta3, fluorogenic substrate, fluorescence; Q01970; hit rate 0.18% among 370,000; inhibition, % at 12.2 µM; in the data active = inhibition above about 11%;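 note: 0% = median of compound wells on plate and 100% = full blocker control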
sPLA2-III inh: Blocks human group III sPLA2 activity; hit rate 0.56% among 370,000; Q9NZ20; inhibition, % at 12.2 µM; QFRET BODIPY PC-A2 liposome hydrolysis, fluorescence;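 active = inhibition above mean plus 3 SD of compounds lying within the high and low control bounds, cut at about 19% in these data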;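 note: 0% = median of test compound wells and 100% = no enzyme DMSO wells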
ADAM17 inh: inhibitors of human ADAM17 | P78536 | recombinant ADAM17, EDANS/DABCYL FRET peptide cleavage | inhibition, % at 6.95 µM | hit rate 0.83% among 370,000;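 active = inhibition above the mean of compounds lying between control limits plus 3 SD, set per campaign, cut at about 8.5% in these data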;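 note: 0% = DMSO-only wells as the low control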
ADAM10 inh: inhibitors of human ADAM10; hit rate 0.62% among 370,000; inhibition, % at 7 µM; O14672; recombinant ADAM10, EDANS/DABCYL FRET peptide cleavage, 3 h;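 active = inhibition above a per-campaign cutoff equal to the mean of compounds falling between control-based bounds plus 3 SD, cut at about 20% in these data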;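 note: 0% = DMSO wells while the 100% control is not disclosed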
proKLK7 act: activators of human kallikrein-7 zymogen; P49862; activation, % at 7 µM; hit rate 0.9% among 370,000; purified proKLK7, EDANS-DABCYL substrate fluorescence; 100% is mature enzyme control, 0% vehicle;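 active = activation above the mean of all tested compounds plus 3 SD, computed per campaign excluding outliers beyond control limits, cut at about 13% in these data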
ADAM10 confirm: confirmation of inhibitors of human ADAM10; shares compounds with ADAM10 inh; hit rate 1% among 2,100; inhibition, % at 6.95 µM; ADAM10 QFRET peptide cleavage, EDANS fluorescence;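 active = inhibition above about 20% chosen separately for each screening run, limit read from the data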;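 note: 0% = DMSO wells and 100% = marimastat wells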
ADAM17 ctr: inhibits human ADAM17 in ADAM10 exosite counter-screen. ADAM17 QFRET peptide cleavage, EDANS fluorescence. AID 743214. inhibition, % at 6.95 µM. hit rate 0.5% among 2,100. shares compounds with ADAM10 inh;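 active = mean triplicate inhibition above the solvent-only control wells' mean plus 3 SD, cut at about 12% in these data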;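 note: 0% = DMSO wells and 100% = marimastat wells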
ADAM10 counter: inhibits human ADAM10 in ADAM17 exosite counter-screen; shares compounds with ADAM17 inh; recombinant ADAM10, EDANS/DABCYL FRET peptide cleavage, 3 h; inhibition, % at 6.95 µM; hit rate 47% among 2,900;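 active = mean inhibition over the triplicate runs exceeds the activity threshold set in the earlier primary screen, cut at about 20% in these data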;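 note: 0% = DMSO wells and 100% = marimastat wells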
ADAM17 confirm: confirmation of inhibitors of human ADAM17. hit rate 65% among 2,900. AID 743257. shares compounds with ADAM17 inh. recombinant ADAM17, EDANS/DABCYL QFRET peptide cleavage. inhibition, % at 6.95 µM;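 active = mean inhibition across replicates above the hit cutoff set in the primary screen, cut at about 8.5% in these data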;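 note: 0% = DMSO wells and 100% = marimastat wells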
* marks the source's active call; other numbers are inactive results; x = no result given.

SMILES	PLC-gamma1 inh	PLC-beta3 inh	sPLA2-III inh	ADAM17 inh	ADAM10 inh	proKLK7 act	ADAM10 confirm	ADAM17 ctr	ADAM10 counter	ADAM17 confirm
CC(C)c1[nH]nc2c1C(c1ccccc1)NC2=O (stereo unspecified)	1	2	-1	-1	-6	0	x	x	x	x
O=C(COC(=O)CCCOc1ccc(Cl)cc1Cl)Nc1cccc(Cl)c1	-4	-2	-22	13*	23*	0	9	4	38*	20*
N/C(=N\OC(=O)c1ccc2c(c1)OCO2)c1ccc(Cl)cc1	4	6	0	3	5	0	x	x	x	x
C[C@]12c3[nH]c4ccc(Cl)cc4c3CCN1C(=O)[C@@H](CC(=O)NCCc1ccccn1)C[C@@H]2C(=O)N1CCOCC1	2	2	-5	5	-2	0	x	x	x	x
CCc1nc2ccc(C(=O)Nc3cccc(OC)c3)cn2c1N(CC)Cc1cccc(Br)c1	-14	-29	1	11*	22*	0	12	3	27*	12*
COc1ccccc1NC(=O)c1c(Nc2ccccc2C)sc(C(=O)Nc2cccc(Cl)c2)c1N	1	0	-10	10*	21*	-1	28*	10	20	14*
CCC(=O)NC(c1ccc(C)cc1)c1cc([N+](=O)[O-])c2cccnc2c1O (stereo unspecified)	3	2	8	7	13	0	x	x	x	x
CCOC(=O)C1CCN(C(=O)Nc2ccc3snnc3c2)CC1	-7	-7	4	-13	-30	0	x	x	x	x
CCOc1ccc(S(=O)(=O)N(CC(=O)Nc2cc(C)on2)Cc2ccccc2Cl)cc1	8	10	-20	16*	29*	1	1	1	13	8
O=C(CNc1cc(S(=O)(=O)N2CCCC2)ccc1OCC(F)(F)F)Nc1cccc(C(F)(F)F)c1	1	2	-28	11*	26*	-1	3	0	41*	17*
Cc1csc(NC(=O)c2ccccc2)n1	3	-4	-4	0	2	0	x	x	x	x
CC(C)(C)OC(=O)[C@H](Cc1ccccc1)NC(=O)c1nc[nH]c1C(=O)NCC(=O)OCc1ccccc1	8	4	-22	11*	30*	0	8	3	44*	20*
OC[C@@H]1CN(Cc2ccc(-c3ccccc3)cc2)C[C@H](n2cnc3c(NCc4ccc(F)cc4)ncnc32)O1	1	3	-30	8.9*	23*	0	6	4	29*	18*
C[C@@H]1CN([C@@H](C)CO)C(=O)CCCn2cc(nn2)CO[C@H]1CN(C)C(=O)Nc1ccccc1	1	2	3	-3	-12	0	x	x	x	x
COc1ccc(NS(=O)(=O)c2cccc(N/C(=N\S(=O)(=O)c3ccccc3)c3ccc(F)cc3)c2)cc1	3	4	-48	8.7*	21*	0	4	1	24*	15*

High-throughput results (PubChem BioAssay)
